Test results published in article PMC7862700, “An all-to-all approach to the identification of sequence-specific readers for epigenetic DNA modifications on cytosine”.

Assays:
Experiment in all cases: DAPPL (digital affinity profiling via proximity ligation, sequencing); 10 mM Tris-HCl pH 7.5, 50 mM NaCl, 1 mM DTT, 4% glycerol, room temperature, 30 min; GST-TFs on glutathione beads, 16-mer random dsDNA library, 0.1% formaldehyde crosslink after washing; high values mean tight binding
[1] = molecular target: T1, FEV (Homo sapiens, UniProt Q99581 1-238); conditions: protein: recombinant; tags: N-terminal GST; dsDNA, one strand shown
T1 sequence: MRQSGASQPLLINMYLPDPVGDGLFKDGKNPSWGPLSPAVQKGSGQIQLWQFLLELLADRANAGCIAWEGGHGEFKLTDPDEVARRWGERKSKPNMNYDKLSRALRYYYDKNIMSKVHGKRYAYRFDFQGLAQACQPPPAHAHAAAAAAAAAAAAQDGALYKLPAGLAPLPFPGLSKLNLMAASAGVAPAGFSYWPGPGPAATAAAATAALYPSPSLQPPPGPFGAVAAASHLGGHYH
Summary of the method: (§1)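 After expression in yeast as GST fusions, human transcription factors were bound to glutathione beads, DNA-barcoded and mixed with a tag-only sample. The pools were incubated with 200 nmole of a 16-mer random double-stranded DNA library in Tris/NaCl/DTT/glycerol buffer (30 min, room temperature), washed and crosslinked with 0.1% formaldehyde. Proximity ligation with BsaI/T4 ligase ran for 1 h at 37 °C, before PCR amplification and sequencing on an Illumina NextSeq500. Binding signal is a hexamer's read frequency for a factor divided by its frequency for the tag-only sample.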

[2] = molecular target: ETV5 (Homo sapiens, UniProt P41161 1-510); conditions: protein: recombinant; tags: N-terminal GST; dsDNA, one strand shown
Sequence of ETV5 (P41161 whole entry): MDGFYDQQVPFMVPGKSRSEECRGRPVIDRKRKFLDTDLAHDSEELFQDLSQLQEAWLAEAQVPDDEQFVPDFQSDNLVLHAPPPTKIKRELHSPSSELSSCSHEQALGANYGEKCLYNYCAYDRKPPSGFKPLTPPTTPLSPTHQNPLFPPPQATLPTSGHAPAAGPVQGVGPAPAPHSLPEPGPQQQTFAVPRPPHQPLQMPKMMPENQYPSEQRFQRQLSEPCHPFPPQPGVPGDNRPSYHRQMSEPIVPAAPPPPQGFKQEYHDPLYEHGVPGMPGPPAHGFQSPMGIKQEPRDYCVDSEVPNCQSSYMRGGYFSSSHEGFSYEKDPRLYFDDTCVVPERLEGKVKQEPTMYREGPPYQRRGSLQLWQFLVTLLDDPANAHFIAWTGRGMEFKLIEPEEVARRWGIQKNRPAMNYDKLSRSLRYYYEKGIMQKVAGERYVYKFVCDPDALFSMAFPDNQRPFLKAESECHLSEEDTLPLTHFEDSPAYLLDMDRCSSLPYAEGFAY
Summary of the method: as §1

[3] = molecular target: HSF1 (Homo sapiens, UniProt Q00613 1-529); conditions: protein: recombinant; tags: N-terminal GST; chain copies: 3; dsDNA, one strand shown
Sequence of HSF1 (Q00613 whole entry): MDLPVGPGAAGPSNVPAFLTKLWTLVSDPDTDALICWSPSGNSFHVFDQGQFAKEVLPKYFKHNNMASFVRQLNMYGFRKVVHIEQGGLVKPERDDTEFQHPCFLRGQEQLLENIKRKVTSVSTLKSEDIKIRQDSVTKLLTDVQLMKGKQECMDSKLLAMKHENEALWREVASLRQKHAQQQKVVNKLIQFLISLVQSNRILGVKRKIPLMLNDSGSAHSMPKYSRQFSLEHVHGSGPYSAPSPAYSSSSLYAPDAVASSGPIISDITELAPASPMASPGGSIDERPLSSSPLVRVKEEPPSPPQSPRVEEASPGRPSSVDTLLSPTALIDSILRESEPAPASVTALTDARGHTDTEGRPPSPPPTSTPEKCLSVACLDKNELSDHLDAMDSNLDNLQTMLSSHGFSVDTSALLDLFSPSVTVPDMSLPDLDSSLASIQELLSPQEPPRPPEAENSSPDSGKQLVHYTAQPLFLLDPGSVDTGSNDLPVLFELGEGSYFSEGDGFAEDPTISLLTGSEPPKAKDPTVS
Summary of the method: as §1

[4] = molecular target: T2, SPIC (Homo sapiens, UniProt Q8N5J4 1-248); conditions: protein: recombinant; tags: N-terminal GST; dsDNA, one strand shown
T2 sequence: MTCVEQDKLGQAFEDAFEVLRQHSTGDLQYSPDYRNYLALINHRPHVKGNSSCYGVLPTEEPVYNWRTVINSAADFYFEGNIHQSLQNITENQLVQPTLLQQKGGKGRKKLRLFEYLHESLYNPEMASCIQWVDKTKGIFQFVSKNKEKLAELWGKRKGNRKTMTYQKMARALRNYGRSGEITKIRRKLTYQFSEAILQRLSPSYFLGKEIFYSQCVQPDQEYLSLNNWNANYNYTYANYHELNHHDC
Summary of the method: as §1

[5] = molecular target: ELF4 (Homo sapiens, UniProt Q99607 1-663); conditions: protein: recombinant; tags: N-terminal GST; dsDNA, one strand shown
Sequence of ELF4 (Q99607 whole entry): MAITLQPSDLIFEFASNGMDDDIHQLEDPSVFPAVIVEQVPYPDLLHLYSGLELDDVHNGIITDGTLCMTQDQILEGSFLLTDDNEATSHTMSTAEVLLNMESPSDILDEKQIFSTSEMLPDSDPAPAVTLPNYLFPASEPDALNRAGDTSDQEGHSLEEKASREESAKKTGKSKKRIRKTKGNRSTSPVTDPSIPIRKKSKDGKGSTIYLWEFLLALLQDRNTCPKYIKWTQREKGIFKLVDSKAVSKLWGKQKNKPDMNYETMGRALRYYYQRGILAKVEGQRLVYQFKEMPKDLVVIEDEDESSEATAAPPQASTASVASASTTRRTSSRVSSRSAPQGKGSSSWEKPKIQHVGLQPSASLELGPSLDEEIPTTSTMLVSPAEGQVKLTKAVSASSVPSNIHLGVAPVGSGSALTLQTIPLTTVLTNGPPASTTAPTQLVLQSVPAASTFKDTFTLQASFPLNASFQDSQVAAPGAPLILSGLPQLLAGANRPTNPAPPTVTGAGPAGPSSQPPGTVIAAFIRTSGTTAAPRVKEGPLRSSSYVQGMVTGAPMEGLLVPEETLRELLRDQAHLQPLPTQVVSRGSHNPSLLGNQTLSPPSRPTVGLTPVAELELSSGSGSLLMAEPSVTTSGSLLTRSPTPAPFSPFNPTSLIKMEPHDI
Summary of the method: as §1

[6] = molecular target: T3, ELK4 (Homo sapiens, UniProt P28324-2 1-405); conditions: protein: recombinant; tags: N-terminal GST; dsDNA, one strand shown
T3 sequence: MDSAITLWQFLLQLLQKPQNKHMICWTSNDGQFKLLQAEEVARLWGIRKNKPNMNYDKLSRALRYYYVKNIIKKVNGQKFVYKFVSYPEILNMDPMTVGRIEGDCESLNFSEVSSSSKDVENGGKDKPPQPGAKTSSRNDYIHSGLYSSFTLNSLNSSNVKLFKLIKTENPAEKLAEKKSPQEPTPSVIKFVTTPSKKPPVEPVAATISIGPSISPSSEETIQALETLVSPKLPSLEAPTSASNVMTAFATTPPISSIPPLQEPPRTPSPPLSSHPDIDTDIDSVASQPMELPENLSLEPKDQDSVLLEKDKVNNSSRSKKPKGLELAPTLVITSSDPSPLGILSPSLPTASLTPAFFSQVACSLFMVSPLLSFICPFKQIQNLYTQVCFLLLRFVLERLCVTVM
Summary of the method: as §1

[7] = molecular target: T4, ETV2 (Homo sapiens, UniProt O00321 1-342); conditions: protein: recombinant; tags: N-terminal GST; dsDNA, one strand shown
T4 sequence: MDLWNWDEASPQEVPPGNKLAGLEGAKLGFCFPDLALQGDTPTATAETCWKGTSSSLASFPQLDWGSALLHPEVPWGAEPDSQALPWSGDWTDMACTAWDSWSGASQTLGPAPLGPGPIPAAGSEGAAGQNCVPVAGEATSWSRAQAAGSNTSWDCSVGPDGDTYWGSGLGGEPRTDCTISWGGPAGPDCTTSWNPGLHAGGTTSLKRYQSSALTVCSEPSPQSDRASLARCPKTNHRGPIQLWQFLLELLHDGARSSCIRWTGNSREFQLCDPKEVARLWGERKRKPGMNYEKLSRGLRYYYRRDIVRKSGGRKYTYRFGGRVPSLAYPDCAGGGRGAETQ
Summary of the method: as §1

[8] = molecular target: T5, ELF3 (Homo sapiens, UniProt P78545 1-371); conditions: protein: recombinant; tags: N-terminal GST; dsDNA, one strand shown
T5 sequence: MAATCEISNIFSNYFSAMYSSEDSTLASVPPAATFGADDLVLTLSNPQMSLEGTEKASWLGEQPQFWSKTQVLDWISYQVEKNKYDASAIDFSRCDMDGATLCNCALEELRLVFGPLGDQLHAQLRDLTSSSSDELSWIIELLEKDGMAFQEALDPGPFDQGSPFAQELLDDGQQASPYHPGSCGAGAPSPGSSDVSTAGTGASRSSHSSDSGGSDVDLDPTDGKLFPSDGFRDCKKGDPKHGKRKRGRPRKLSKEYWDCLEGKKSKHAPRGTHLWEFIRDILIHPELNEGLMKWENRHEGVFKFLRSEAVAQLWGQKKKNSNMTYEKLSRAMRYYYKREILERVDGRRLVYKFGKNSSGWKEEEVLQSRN
Summary of the method: as §1

[9] = molecular target: CRX (Homo sapiens, UniProt O43186 1-299); conditions: protein: recombinant; tags: N-terminal GST; dsDNA, one strand shown
Sequence of CRX (O43186 whole entry): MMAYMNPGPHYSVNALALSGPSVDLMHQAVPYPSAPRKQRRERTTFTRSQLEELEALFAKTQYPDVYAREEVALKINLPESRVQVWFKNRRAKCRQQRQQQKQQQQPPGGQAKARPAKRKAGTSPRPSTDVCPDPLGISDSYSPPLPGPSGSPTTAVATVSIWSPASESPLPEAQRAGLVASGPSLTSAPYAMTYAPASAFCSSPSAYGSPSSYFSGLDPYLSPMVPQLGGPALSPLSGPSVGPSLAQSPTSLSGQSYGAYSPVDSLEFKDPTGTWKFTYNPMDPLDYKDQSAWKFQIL
Summary of the method: as §1

[10] = molecular target: ETV1 (Homo sapiens, UniProt P50549 1-477); conditions: protein: recombinant; tags: N-terminal GST; dsDNA, one strand shown
Sequence of ETV1 (P50549 whole entry): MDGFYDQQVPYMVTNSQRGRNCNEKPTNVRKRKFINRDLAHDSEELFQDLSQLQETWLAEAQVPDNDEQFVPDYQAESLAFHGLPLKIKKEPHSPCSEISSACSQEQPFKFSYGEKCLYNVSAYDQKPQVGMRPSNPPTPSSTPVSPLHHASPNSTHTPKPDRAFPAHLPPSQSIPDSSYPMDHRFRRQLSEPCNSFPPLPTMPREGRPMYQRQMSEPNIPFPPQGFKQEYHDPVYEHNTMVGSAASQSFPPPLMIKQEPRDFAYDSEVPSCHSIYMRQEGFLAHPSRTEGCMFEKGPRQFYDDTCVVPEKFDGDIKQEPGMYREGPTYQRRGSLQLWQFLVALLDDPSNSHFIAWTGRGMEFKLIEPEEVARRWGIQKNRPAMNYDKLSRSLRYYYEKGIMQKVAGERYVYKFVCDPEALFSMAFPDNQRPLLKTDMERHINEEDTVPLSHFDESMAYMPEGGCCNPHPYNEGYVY
Summary of the method: as §1

[11] = molecular target: T6, ERF (Homo sapiens, UniProt P50548 1-548); conditions: protein: recombinant; tags: N-terminal GST; dsDNA, one strand shown
T6 sequence: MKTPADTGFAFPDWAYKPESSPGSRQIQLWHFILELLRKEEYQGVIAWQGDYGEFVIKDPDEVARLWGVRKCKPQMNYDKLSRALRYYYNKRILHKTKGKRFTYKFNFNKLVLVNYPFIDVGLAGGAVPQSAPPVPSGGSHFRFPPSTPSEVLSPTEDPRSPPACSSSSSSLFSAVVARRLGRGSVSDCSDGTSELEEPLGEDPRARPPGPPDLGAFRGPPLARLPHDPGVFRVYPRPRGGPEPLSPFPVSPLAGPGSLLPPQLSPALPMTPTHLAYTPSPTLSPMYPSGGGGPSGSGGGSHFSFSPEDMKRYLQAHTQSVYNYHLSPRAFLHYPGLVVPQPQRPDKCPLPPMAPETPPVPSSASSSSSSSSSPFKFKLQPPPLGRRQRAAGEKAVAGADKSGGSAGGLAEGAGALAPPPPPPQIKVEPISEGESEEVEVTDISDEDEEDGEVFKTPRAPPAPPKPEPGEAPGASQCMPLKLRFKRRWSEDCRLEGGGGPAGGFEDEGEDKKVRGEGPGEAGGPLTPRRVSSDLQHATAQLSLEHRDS
Summary of the method: as §1

[12] = molecular target: T7, ETV3L (Homo sapiens, UniProt Q6ZN32 1-361); conditions: protein: recombinant; tags: N-terminal GST; dsDNA, one strand shown
T7 sequence: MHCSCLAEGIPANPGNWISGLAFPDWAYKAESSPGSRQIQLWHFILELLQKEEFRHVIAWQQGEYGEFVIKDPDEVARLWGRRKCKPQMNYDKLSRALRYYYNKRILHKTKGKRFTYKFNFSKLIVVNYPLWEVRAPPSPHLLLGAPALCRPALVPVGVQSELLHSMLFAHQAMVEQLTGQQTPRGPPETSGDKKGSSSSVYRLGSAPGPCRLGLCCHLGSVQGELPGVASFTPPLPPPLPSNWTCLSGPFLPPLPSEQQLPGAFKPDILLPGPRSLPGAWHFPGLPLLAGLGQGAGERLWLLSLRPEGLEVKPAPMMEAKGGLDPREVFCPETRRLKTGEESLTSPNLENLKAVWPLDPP
Summary of the method: as §1

[13] = molecular target: T8, ETS2 (Homo sapiens, UniProt P15036 1-469); conditions: protein: recombinant; tags: N-terminal GST; dsDNA, one strand shown
T8 sequence: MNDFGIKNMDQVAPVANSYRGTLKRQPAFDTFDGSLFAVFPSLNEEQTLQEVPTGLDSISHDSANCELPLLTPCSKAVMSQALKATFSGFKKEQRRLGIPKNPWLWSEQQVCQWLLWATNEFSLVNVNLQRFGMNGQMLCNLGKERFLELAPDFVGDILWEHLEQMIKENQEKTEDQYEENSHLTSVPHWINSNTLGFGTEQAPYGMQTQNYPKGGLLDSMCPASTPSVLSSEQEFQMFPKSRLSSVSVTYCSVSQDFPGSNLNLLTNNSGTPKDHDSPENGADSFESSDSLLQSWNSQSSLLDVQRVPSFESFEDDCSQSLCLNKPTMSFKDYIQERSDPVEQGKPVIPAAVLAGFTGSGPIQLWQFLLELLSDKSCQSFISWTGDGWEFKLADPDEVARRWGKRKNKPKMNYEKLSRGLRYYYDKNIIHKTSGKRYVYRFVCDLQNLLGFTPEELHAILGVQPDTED
Summary of the method: as §1

[14] = molecular target: T9, SPDEF (Homo sapiens, UniProt O95238 1-335); conditions: protein: recombinant; tags: N-terminal GST; dsDNA, one strand shown
T9 sequence: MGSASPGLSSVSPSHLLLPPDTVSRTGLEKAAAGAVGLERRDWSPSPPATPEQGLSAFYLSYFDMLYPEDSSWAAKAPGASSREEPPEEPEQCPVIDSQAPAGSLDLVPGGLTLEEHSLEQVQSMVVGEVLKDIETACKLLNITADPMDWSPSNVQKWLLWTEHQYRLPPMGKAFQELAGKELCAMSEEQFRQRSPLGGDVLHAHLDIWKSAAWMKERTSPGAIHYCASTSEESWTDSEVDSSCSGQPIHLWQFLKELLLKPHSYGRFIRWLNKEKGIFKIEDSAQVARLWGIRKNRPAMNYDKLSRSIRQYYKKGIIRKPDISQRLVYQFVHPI
Summary of the method: as §1

[15] = molecular target: T10, ETV7 (Homo sapiens, UniProt Q9Y603 1-341); conditions: protein: recombinant; tags: N-terminal GST; dsDNA, one strand shown
T10 sequence: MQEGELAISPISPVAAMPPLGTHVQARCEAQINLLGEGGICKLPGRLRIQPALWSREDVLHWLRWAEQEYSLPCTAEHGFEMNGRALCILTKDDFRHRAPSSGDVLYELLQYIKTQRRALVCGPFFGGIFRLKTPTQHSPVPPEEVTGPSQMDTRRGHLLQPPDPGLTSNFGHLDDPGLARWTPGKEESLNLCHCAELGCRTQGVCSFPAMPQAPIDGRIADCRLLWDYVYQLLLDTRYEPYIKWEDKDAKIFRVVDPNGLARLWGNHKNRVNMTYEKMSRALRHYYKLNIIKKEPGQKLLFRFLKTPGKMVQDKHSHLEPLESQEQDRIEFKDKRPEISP
Summary of the method: as §1

[16] = molecular target: T11, ELF5 (Homo sapiens, UniProt Q9UKW6-2 1-255); conditions: protein: recombinant; tags: N-terminal GST; dsDNA, one strand shown
T11 sequence: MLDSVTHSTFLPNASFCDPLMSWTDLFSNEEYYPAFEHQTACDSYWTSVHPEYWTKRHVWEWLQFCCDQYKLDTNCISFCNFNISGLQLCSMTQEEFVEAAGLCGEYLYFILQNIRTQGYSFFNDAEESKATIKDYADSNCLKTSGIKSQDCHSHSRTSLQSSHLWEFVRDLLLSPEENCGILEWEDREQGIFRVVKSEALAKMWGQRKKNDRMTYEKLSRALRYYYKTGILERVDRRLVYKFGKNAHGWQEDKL
Summary of the method: as §1

[17] = molecular target: T12, ETV3 (Homo sapiens, UniProt P41162-2 1-143); conditions: protein: recombinant; tags: N-terminal GST; dsDNA, one strand shown
T12 sequence: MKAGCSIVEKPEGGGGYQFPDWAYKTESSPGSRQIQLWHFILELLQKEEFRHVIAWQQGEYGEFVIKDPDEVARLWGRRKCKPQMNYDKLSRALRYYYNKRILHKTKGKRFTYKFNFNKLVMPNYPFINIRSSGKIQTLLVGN
Summary of the method: as §1

[18] = molecular target: ETV6 (Homo sapiens, UniProt P41212 1-452); conditions: protein: recombinant; tags: N-terminal GST; dsDNA, one strand shown
Sequence of ETV6 (P41212 whole entry): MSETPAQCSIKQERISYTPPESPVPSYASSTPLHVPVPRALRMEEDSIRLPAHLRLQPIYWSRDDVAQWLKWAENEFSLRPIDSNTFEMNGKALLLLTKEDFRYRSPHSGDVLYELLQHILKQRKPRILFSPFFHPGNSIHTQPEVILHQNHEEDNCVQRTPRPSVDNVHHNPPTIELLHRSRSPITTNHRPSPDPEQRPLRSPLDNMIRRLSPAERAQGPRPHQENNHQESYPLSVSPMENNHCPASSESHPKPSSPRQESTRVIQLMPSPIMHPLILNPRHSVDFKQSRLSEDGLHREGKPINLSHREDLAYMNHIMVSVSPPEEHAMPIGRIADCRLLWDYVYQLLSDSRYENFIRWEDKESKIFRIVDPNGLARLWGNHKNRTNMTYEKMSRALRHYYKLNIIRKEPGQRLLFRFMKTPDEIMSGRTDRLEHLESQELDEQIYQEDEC
Summary of the method: as §1

TATGGC
binding signal [1]: 1.36 fold enrichment (6-mer frequency, TF over GST control)
binding signal [2]: 1.33 fold enrichment (6-mer frequency, TF over GST control)
binding signal [3]: 1.2 fold enrichment (6-mer frequency, TF over GST control)
binding signal [4]: 1.17 fold enrichment (6-mer frequency, TF over GST control)
binding signal [5]: 1.2 fold enrichment (6-mer frequency, TF over GST control)
binding signal [6]: 1.2 fold enrichment (6-mer frequency, TF over GST control)
binding signal [7]: 1.41 fold enrichment (6-mer frequency, TF over GST control)
binding signal [8]: 1.29 fold enrichment (6-mer frequency, TF over GST control)
binding signal [9]: 1.34 fold enrichment (6-mer frequency, TF over GST control)
binding signal [10]: 1.25 fold enrichment (6-mer frequency, TF over GST control)
binding signal [11]: 1.25 fold enrichment (6-mer frequency, TF over GST control)
binding signal [12]: 1.23 fold enrichment (6-mer frequency, TF over GST control)
binding signal [13]: 1.2 fold enrichment (6-mer frequency, TF over GST control)
binding signal [14]: 1.27 fold enrichment (6-mer frequency, TF over GST control)
binding signal [15]: 1.26 fold enrichment (6-mer frequency, TF over GST control)
binding signal [16]: 1.23 fold enrichment (6-mer frequency, TF over GST control)
binding signal [17]: 1.31 fold enrichment (6-mer frequency, TF over GST control)
binding signal [18]: 1.29 fold enrichment (6-mer frequency, TF over GST control)
